Test results as given in PubChem BioAssay AID652048 (National Center for Advancing Translational Sciences (NCATS), 2013).
Where “and” joins values, the source holds several entries; their conditions need not be identical. Identical values can stand only once. Screen size: about 410,000 compounds; about 2,400 (0.59%) were called active. Cut-off read from the data, not from the text of the source: active = max activation above about 30%; inactive = the rest. This excerpt belongs to a sample that is enriched for actives.

Molecular target: D(3) dopamine receptor (Homo sapiens) (UniProt P35462)
Sequence (P35462 whole entry, looked up): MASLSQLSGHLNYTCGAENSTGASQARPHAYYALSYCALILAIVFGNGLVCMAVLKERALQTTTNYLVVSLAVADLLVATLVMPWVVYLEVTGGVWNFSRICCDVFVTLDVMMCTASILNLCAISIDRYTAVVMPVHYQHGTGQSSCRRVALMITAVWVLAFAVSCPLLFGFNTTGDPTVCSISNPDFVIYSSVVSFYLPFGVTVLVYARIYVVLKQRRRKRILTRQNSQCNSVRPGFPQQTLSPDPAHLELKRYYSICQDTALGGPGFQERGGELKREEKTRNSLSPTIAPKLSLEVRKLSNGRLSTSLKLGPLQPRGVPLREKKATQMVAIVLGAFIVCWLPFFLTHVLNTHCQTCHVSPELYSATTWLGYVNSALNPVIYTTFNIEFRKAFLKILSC
Test: qHTS of D3 Dopamine Receptor Agonist: qHTS; note: 0% is about no effect
Conditions: D3R DiscoveRx beta-arrestin cells, luminescence, 90 min; hits give high values
Procedure, shortened: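 Agonist mode: compounds and dopamine controls were applied to plated cells for 90 min at 37 degrees C after an overnight attachment at 1500 cells/well. Luminescent read-out followed 30 - 60 minutes at room temperature with DiscoveRx detection reagent.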

| SMILES | max activation |
| --- | --- |
| COc1ccc(-c2nc3c(s2)CCc2onc(-c4ccc(Br)cc4)c2-3)cc1 | 31.5% (active) |
| Cc1cc(C)c(NC(=O)Cn2c(SCC(=O)NCc3ccccc3)nc3ccccc32)c(C)c1 | -11.4% (inactive) |
| CCOCCn1c(-c2ccccc2)nc2ccccc21 | 65.4% (active) |
| COc1ccc2c(c1)c(=Cc1ccc(N(C)C)cc1)c1cc(-c3ccccc3)[n+](C)n12 | 1.19% (inactive) |
| COc1ccc(C(=O)O/N=C(\N)Cc2ccc(Cl)cc2Cl)cc1OC | 36.2% (active) |
| CC1(C)S[C@@H]2[C@H](N=CN3CCCCCC3)C(=O)N2[C@H]1C(=O)O | -22.5% (inactive) |
| N#CC(C(=O)c1ccc(S(=O)(=O)N2CCCCCC2)cc1)c1nc2ccccc2[nH]1 (centres undefined) | 24% (inactive) |
| Cc1ccccc1-n1c(SCC(=O)Nc2cccc3ccccc23)nc(O)cc1=O | 0.0019% (inactive) |
| COc1ccc(OC)c2sc(N3CCN(C(=O)C4COc5ccccc5O4)CC3)nc12 (centres undefined) | -1.78% (inactive) |
| Cc1cc(OCC(=O)NCC(O)c2ccccc2)c2c(C)c(C)c(=O)oc2c1 (centres undefined) | 2.59% (inactive) |
| N#C/C(=C\c1cccc(F)c1)c1nc(-c2cc3c(ccc4ccccc43)oc2=O)cs1 | 4.13% (inactive) |
| Cc1cc(C)cc(Nc2ncnc3onc(-c4ccc(F)cc4)c23)c1 | 9.02% (inactive) |
| COC(=O)c1c(NC(=O)C(C)Oc2ccc(Cl)c(C)c2)sc(C)c1C (centres undefined) | -8.23% (inactive) |
| CCCCn1nc(C(=O)OCC(=O)Nc2sccc2C(N)=O)c2ccccc2c1=O | 39.2% (active) |
| CO/N=C(/C(=O)N[C@@H]1C(=O)N2C(C(=O)O)=C(Cn3nnc(C)n3)CS[C@H]12)c1csc(N)n1 | -4.25% (inactive) |
| Cc1ccc(CCNC(=O)C2CCN(c3nnc(-n4cccc4CNc4ccc(C)cc4)s3)CC2)cc1 | 56.2% (active) |
| CSc1ncnc2c1ncn2CCCNCc1ccco1 | -2.72% (inactive) |
| COc1ccc(-n2cnnc2SCC(=O)Nc2cccc(S(N)(=O)=O)c2)cc1 | 0.641% (inactive) |
| C[C@H](NC(=O)c1nc[nH]c1C(=O)NCC(=O)OC(C)(C)C)C(=O)OCc1ccccc1 | 48.3% (active) |
| C/C=C/C=N/NC(=O)c1ccncc1 | -12.6% (inactive) |
| COc1ccccc1NC(=O)c1sc2nc(C)c(C(=O)Nc3ccc(Cl)cc3)c(-c3ccc(Br)cc3)c2c1N | -10.3% (inactive) |
| Cc1ccc(CNC(=O)c2ccccc2CCc2ccccc2)cc1 | 31.4% (active) |
| COc1ccc(-c2cn3c(n2)sc2cc(C(=O)Nc4ccc(F)cc4)ccc23)cc1 | 13.3% (inactive) |
| COc1ccc(-c2noc(CCC(=O)N3CCN(c4cccc(C)c4)CC3)n2)cc1 | 35.7% (active) |
| Cc1cccc(C(CC(=O)NCC2(c3ccccc3)CCCC2)c2ccccc2)c1O (centres undefined) | -11.1% (inactive) |
| O=C(Cn1nnc(-c2ccccc2)n1)NC(=O)NC1CCCC1 | 4.92% (inactive) |
| Cn1c(CCN2CCN(c3ccccn3)CC2)nc2cc(NS(=O)(=O)c3ccc(F)cc3)ccc21 | 2.61% (inactive) |

| SMILES | max activation |
| --- | --- |
| COc1ccccc1/C=C/C1=NC(=C\N(C)C)/C(=O)O1 | -12.1% (inactive) |
| Cc1cc(/C=C2/SC(=O)N(CC(=O)N3CCCC3)C2=O)ccc1N1CCOCC1 | -0.0029% (inactive) |
| NNc1nnc(NN)c2ccccc12 | -0.65% (inactive) |
| CCOC(=O)c1cnc(SCC(=O)Nc2cccc(OC)c2)nc1N | 6.65% (inactive) |
| COc1cc(CN(C(=O)c2ccccc2Br)c2ccccn2)cc(OC)c1OC | -5.51% (inactive) |
| CCOCCn1c(C(C)C)nc2ccccc21 | -2.13% (inactive) |
| CSCCC(NS(=O)(=O)c1ccc(C)cc1)C(=O)N1CCCC1 (centres undefined) | -0.577% (inactive) |
| Cc1cc(C)cc(C(=O)N(CCc2ccccc2)C2=CC3CCC(C2)N3C)c1 (centres undefined) | -13.4% (inactive) |
| CCc1ccccc1N1C(=O)CN(S(=O)(=O)CC)CC1(C)C(=O)NC1CCCCC1 (centres undefined) | -18.4% (inactive) |
| Cc1nnc(C(=O)NC(C)(C)c2nc(C(=O)NCc3ccc(F)cc3)c(O)c(=O)n2C)o1 | 4.42% (inactive) |
| CCN1CCN(CCCNC(=O)c2ccc3c(c2)sc2nc(-c4ccc(OC)cc4)cn23)CC1 | -6.77% (inactive) |
| NC(=O)c1ncn([C@@H]2O[C@H](CNCc3cnc(N4CCOCC4)s3)[C@@H](O)[C@H]2O)n1 | 0% (inactive) |
| CCOC(=O)Cc1cccc(-c2cc(CCCCCCc3ccc(O[C@H]4O[C@H](COC(C)=O)[C@@H](OC(C)=O)[C@H](OC(C)=O)[C@@H]4OC(C)=O)c(-c4cccc(CC(=O)OCC)c4)c3)ccc2O[C@H]2O[C@H](COC(C)=O)[C@@H](OC(C)=O)[C@H](OC(C)=O)[C@@H]2OC(C)=O)c1 | -9.52% (inactive) |
| COc1ccccc1-n1c(-c2ccc(C)cc2)cn2c3c(=O)n(C)c(=O)n(C)c3nc12 | -0.938% (inactive) |
| CC1(C)OC[C@@H](COC(=O)CCc2ccc(OC[C@@H](O)CNCCNC(=O)N3CCOCC3)cc2)O1 | -23.2% (inactive) and -20.2% (inactive) |
| CSc1nc(-c2ccco2)nn1C(=O)c1ccccc1Cl | 32.7% (active) |
| CCOC(=O)CSc1nnc(CNC(=O)c2cccs2)n1-c1cc(OC)ccc1OC | 6.63% (inactive) |
| Cc1ccc(C)c(S(=O)(=O)n2nc(C)c(S(=O)(=O)N3CCC(C)CC3)c2C)c1 | 3.28% (inactive) |
| Cc1ccc(C(=O)Nc2ccc(OCc3cc(=O)n4c5c(sc4n3)CCCC5)cc2)cc1 | -4.47% (inactive) |
| Cc1c(C)n(Cc2ccc(Cl)cc2)c2ccc(C(=O)N3CCN(c4ccccc4F)CC3)cc12 | -3.88% (inactive) |
| CC(C)CCNC(=O)c1[nH]c(C(F)(F)F)nc1-c1ccccc1 | 83.5% (active) |
| CC(=O)Nc1cccc(NC(=O)CSc2cn(CC(=O)N3CCCC3)c3ccccc23)c1 | 11.5% (inactive) |
| N#Cc1ccccc1Cn1cnc2nc3c(cc2c1=O)CCCC3 | -7.33% (inactive) |
| CCOC(=O)[C@H](CCc1ccccc1)N[C@@H](C)C(=O)N1CC2(C[C@H]1C(=O)O)SCCS2 | -2.59% (inactive) |
| O=C1CCC(=O)N(O)CCCCCNC(=O)CCC(=O)N(O)CCCCCNC(=O)CCC(=O)N(O)CCCCCN1 | 65.3% (active) |
| Cc1ccc(CSc2oc(-c3cccs3)nc2S(=O)(=O)c2ccc(C)cc2)cc1 | 6.03% (inactive) |
| CC1(C)SC2C(NC(=O)COc3ccccc3)C(=O)N2C1C(=O)O (centres undefined) | 2.21% (inactive) and 6.06% (inactive) |
